{"source": "PubChem BioAssay (NCI)", "note": "Compounds without any hit were thinned out: in the full panel of roughly 83,000, 20% have a hit.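 Each cell line was grown in a 96-well plate and treated with one concentration of compound for 48 hours. Values below 10 were considered active.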 Values without a mark were called inactive. Activity calls are given as the source filed them.", "data": [{"system": "HL-60(TB) leukemia", "experiment": "NCI-60 one-dose screen, 48 h (100 = growth as untreated, 0 = no growth, -100 = all killed)", "settings": "10 µM unless noted", "values": [{"smiles": "O=c1oc2ccccc2cc1-c1csc(N/N=C/c2cc3ccccc3nc2Cl)n1", "growth": "116%"}, {"smiles": "NC(CCl)=NCCC[C@H](N)C(=O)O", "growth": "104%"}, {"smiles": "Cc1cnc2nc(-c3ccc(N(C)C)cc3)cn2c1", "growth": "90.7%"}, {"smiles": "Cc1ccc2nc(N)nnc2c1", "growth": "125%"}, {"smiles": "COc1cccc2c1O/C(=C\\c1ccc([N+](=O)[O-])s1)C2=O", "growth": "39%"}, {"smiles": "O=C(Nc1ccc(C2=NCCCN2)cc1)c1ccc(C(=O)Nc2ccc(C3=NCCCN3)cc2)nc1", "growth": "79%"}, {"smiles": "O=C1Nc2cc(Cl)ccc2Oc2cc(Oc3ccccc3)ccc21", "growth": "38.6%"}, {"smiles": "CN1C(=O)N(C)C2(c3ccccc3)n3c(s/c(=C\\c4ccccc4)c3=O)=NNC12c1ccccc1", "note": "(stereo not given)", "growth": "90.1%"}, {"smiles": "Cc1ccc(S(=O)(=O)NCCNc2nccc(-c3c(-c4ccc(O)cc4)nc4sccn34)n2)cc1", "growth": "155%"}, {"smiles": "CC(C)CCCC(=O)O", "growth": "109%"}, {"smiles": "Cc1cc(C)nc(NS(=O)(=O)c2ccc(Nc3nc4nc(SCc5ccccc5)nc(-c5ccc(O)cc5)c4c(=O)[nH]3)cc2)n1", "growth": "86.3%"}, {"smiles": "c1ccc(-c2nnc(-c3ccccn3)s2)nc1", "growth": "95.8%"}, {"smiles": "COc1ccc(-c2nn(-c3ccc(NC(=O)Nc4ccc(Cl)c(C(F)(F)F)c4)cc3)cc2-c2ccncc2)cc1Cl", "growth": "-11.9% (active)"}, {"smiles": "O=C(O)CCCCCNC(=O)OCc1ccccc1", "growth": "103%"}, {"smiles": "O=[N+]([O-])c1cccc(C(F)(F)F)c1", "growth": "109%"}, {"smiles": "COc1cc2cc(Oc3ccc(NC(=O)Nc4ccc(F)c(C(F)(F)F)c4)cc3)c(C)nc2cc1OCCN1CCCCC1", "growth": "-24.5% (active)"}, {"smiles": "COc1ccc(C(=O)c2cc3c(N)c(C(=O)Nc4cccc(OC)c4)sc3nc2C)cc1", "growth": "-44.5% (active)"}, {"smiles": "CCSc1cnnc2ccccc12", "growth": "91.5%"}, {"smiles": "CCN(CC)c1ccc(/C=C(\\C#N)c2cc3ccccc3[nH]2)cc1", "growth": "45.6%"}, {"smiles": "C=C(C)[C@@H]1CC[C@]2(CO)CC[C@]3(C)[C@H](CC[C@@H]4[C@@]5(C)CCCNC(C)(C)[C@@H]5CC[C@]43C)[C@@H]12", "growth": "-51.9% (active)"}, {"smiles": "CC1CN(/N=C/c2ccc([N+](=O)[O-])o2)C(=N)O1", "note": "(stereo not given)", "growth": "99.8%"}, {"smiles": "COc1cc2nc(-c3ccc(-c4nn[nH]n4)cc3)[nH]c(=O)c2cc1OC", "growth": "93.8%"}, {"smiles": "CCOC(=O)c1c(C)nc2c(c1N)/C(=C/c1ccccn1)C(=O)N2Cc1ccccc1", "growth": "-5.96% (active)"}, {"smiles": "COC(=O)[C@H](Cc1ccc(O)cc1)NC(=O)[C@@H](OC)[C@@H]1Cc2cc3cc(OC4CC(OC5CC(O)C(O)C(C)O5)C(O)C(C)O4)c(C)c(O)c3c(O)c2C(=O)[C@H]1OC1CC(OC2CC(OC3CC(C)(O)C(O)C(C)O3)C(O)C(C)O2)C(O)C(C)O1", "note": "(stereo not given in full)", "growth": "8.2% (active)"}, {"smiles": "CS(=O)(=O)c1ccc(-c2nc3cc(Cl)ccc3n2CC(=O)N/N=C/c2ccc(Cl)cc2)cc1", "growth": "25.3%"}, {"smiles": "Nc1ccc(C(=O)Nc2cccc(C(=O)Nc3ccc4c(O)c(N=Nc5ccc(N=Nc6ccc(S(=O)(=O)O)cc6)cc5)c(S(=O)(=O)O)cc4c3)c2)cc1", "growth": "89.1%"}, {"smiles": "Cc1cc2c(-c3nc4ccccc4n3C)c(O)c(O)cc2c(O)c1-c1c(C)cc2c(-c3nc4ccccc4n3C)c(O)c(O)cc2c1O", "growth": "76.7%"}, {"smiles": "O=C(NC(CSSCC(NC(=O)OCc1ccccc1)C(=O)O)C(=O)O)OCc1ccccc1", "note": "(stereo not given)", "growth": "14.3%"}, {"smiles": "O=C(Nc1ccc(-n2cc(-c3ccncc3)c(-c3ccc(O)c(Cl)c3)n2)cc1)c1cc(C(F)(F)F)cc(C(F)(F)F)c1", "growth": "84.4%"}, {"smiles": "O=C1OC(N(Cc2ccc(Cl)cc2)c2ccccc2)c2ccccc21", "note": "(stereo not given)", "growth": "93.8%"}, {"smiles": "c1ccc2c(c1)CN(CCCN1CCOCC1)C2", "growth": "105%"}, {"smiles": "CCOc1cccc(/C=N/NC(=O)c2ccccc2Nc2ccnc(C(F)(F)F)c2)c1O", "growth": "-4.47% (active)"}, {"smiles": "CC(C)OC(=O)c1ccc([N+](=O)[O-])cc1", "growth": "121%"}, {"smiles": "COc1cc(-c2n/c(=C\\c3c(O)[nH]c4cc(Cl)ccc34)cc3c2=Nc2ccccc2-3)cc(OC)c1OC", "growth": "89.6%"}, {"smiles": "Cc1cc(O)cc(O)c1N=NC1=NCCS1", "growth": "105%"}, {"smiles": "C#C[C@]1(O)CCC2C3CCc4cc(OC5CCCC5)ccc4C3CC[C@@]21C", "note": "(stereo not given in full)", "growth": "77%"}, {"smiles": "CCN(CC)CCCC(Nc1c2ccc(Cl)cc2nc2ccc(OC)cc12)c1ccc(Cl)cc1", "note": "(stereo not given)", "growth": "-16.2% (active)"}, {"smiles": "c1ccc2cc(C[n+]3ccn(CCCCCCCCCCn4cc[n+](Cc5ccc6ccccc6c5)c4)c3)ccc2c1", "growth": "-67.8% (active)"}, {"smiles": "Cc1sc2nc(NCCc3cccs3)[nH]c(=O)c2c1C", "growth": "102%"}, {"smiles": "Cc1onc(-c2ccccc2Cl)c1C(=O)Cl", "growth": "104%"}]}]}
